Results on five molecules are retold here after PubChem BioAssay.

The structures appear in SMILES notation.

The test system of the experiment is Human papillomavirus type 1a protein E7 (residues 44-93). Briefly: HPV1a E7 fragment binders on microarrays, primary screen, biochemical, small-molecule microarray, residues 44-93, 635 nm fluorescence (AID 1108).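 Further: E7 fragment applied at 1 µg/mL in TBST for 1 h at 4 C; score combines spot fluorescence with its signal to noise ratio.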 Conditions: small-molecule microarray binding, fluorescence 635 nm; higher = more signal.
`CC(C)[C@H]1COC(=O)N1C(=O)[C@H]1[C@@H](c2ccccc2)N(c2ccccc2)O[C@@H]1C` returned a composite z-score of 0.359.

`O=C1O[C@@H](c2ccccc2)[C@@H](c2ccccc2)N2[C@@H](c3ccc(O)cc3)[C@]3(C(=O)Nc4ccc(C#CCCO)cc43)[C@@H](C(=O)O)[C@H]12`: the composite z-score was 0.449.

Regarding `Cc1ccc(S[C@]2(C(=O)NCCCN(C)C)CC(=O)N(C(C)C)[C@@H]2c2ccc(CO)cc2I)cc1`, the composite z-score is -0.257.

`Cc1ccc(N2C(=O)c3ccccc3[C@](C)(C(=O)NCCN3CCOCC3)[C@@H]2c2ccc(CO)cc2)nc1` gave a composite z-score of -0.742.

`COC(=O)C(CC#Cc1ccc2c(c1)[C@]1(C(=O)N2)[C@H](C(=O)N2CCCCCCC2)[C@H]2C(=O)O[C@H](c3ccccc3)[C@H](c3ccccc3)N2[C@@H]1c1ccccc1OCCO)C(=O)OC` came in with a composite z-score of 1.6.
